# Measured values reported in article PMC4336329 (PLoS ONE, 2015).
# Screen size: about 310,000 compounds; about 14,000 (4.5%) showed an effect of 50% or more. The effect is printed as a negative number. The sample holds strong results, similar compounds and a random draw of the others, so the mix is not that of the screen. Where a SMILES comes first, the peptide text is derived from it.
# Molecular target: human ether-à-go-go-related gene (hERG) potassium channel (human, UniProt Q12809)
# Experiment: primary screen, population patch clamp on CHO cells stably expressing hERG; higher = less effect of the substance
# 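Also: peak tail current of the secondary pulse compared with the same well before compound.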
# Sequence of human ether-à-go-go-related gene (hERG) potassium channel (Q12809 whole entry, looked up): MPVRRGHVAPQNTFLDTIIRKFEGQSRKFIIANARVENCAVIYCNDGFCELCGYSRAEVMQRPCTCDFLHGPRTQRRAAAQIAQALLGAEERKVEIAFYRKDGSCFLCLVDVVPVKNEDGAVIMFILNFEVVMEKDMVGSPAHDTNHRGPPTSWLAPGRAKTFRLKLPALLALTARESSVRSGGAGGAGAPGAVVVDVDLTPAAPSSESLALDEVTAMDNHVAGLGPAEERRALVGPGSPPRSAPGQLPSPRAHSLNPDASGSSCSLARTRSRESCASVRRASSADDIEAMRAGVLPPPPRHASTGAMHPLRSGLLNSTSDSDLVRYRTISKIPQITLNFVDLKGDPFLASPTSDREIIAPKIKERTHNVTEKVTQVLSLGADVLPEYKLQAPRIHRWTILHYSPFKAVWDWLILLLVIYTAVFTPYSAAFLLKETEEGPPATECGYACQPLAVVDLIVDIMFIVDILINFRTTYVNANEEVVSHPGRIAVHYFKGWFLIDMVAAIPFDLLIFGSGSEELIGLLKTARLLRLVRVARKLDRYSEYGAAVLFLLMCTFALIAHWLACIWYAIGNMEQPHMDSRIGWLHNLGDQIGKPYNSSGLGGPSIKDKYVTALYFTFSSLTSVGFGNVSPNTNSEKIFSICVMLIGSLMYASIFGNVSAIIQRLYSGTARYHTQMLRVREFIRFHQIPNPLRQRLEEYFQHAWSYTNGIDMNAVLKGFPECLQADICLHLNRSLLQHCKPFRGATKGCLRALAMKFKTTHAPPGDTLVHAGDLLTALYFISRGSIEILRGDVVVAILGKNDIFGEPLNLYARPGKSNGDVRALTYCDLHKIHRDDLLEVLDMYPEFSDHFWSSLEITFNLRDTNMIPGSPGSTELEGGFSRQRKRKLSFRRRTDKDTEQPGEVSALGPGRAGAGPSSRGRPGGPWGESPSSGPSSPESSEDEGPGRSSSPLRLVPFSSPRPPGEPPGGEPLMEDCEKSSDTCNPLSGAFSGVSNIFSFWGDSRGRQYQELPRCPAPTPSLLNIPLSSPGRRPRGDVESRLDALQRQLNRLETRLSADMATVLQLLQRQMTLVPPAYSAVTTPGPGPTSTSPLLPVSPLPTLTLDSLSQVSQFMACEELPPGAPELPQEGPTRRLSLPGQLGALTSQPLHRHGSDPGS
row,Structure (SMILES),"hERG current change (%, negative = inhibition) at 10uM [%]"
1,CC1(C)OC(=O)C(=CNc2ccccc2)C(=O)O1,-4.48
2,COc1ccccc1NC(=O)CCSc1nnc(-c2ccncc2)o1,-2.96
3,COc1cc2[nH]c(=S)n(Cc3ccccc3)c(=O)c2cc1OC,11.4
4,O=C(Nc1ccccc1C(=O)O)c1cc(S(=O)(=O)N2CCCCC2)cs1,10.1
5,CCOc1ccccc1OCCN1CCCC1,9.51
6,CCC(C)N=CC1=C(O)CC(c2ccccc2)CC1=O (stereo not shown),-4.11
7,CCCn1c(=O)[nH]c(=O)c2c1nc(-c1ccc(C(F)(F)F)cc1)n2CCOC,-4.45
8,COCCN1C(=O)N(c2cccc(C)c2)C(=O)C1CC(=O)Nc1cc(OC)cc(OC)c1 (stereo not shown),10.2
9,O=C1CSC(c2ccccc2[N+](=O)[O-])N1CCc1ccccc1 (stereo not shown),-41
10,COc1ccc(OC)c(C2=NOC(C(=O)NCc3cccs3)C2)c1 (stereo not shown),-13.5
11,COc1ccc(COC(=O)c2cc([N+](=O)[O-])ccc2N2CCOCC2)cc1F,-62.5
12,Cc1ccc(C(=O)N2CCN(c3ccc([N+](=O)[O-])cc3)CC2)o1,-80.2
13,CC(=O)NC(Cc1ccccc1)C(=O)NC(Cc1ccccc1)C(=O)O (stereo not drawn) (Ac-Phe-Phe-OH; configuration not given here),10.4
14,CCn1cc(CN2CCC(n3nccc3NC(=O)Cc3ccccc3)CC2)cn1,7.27
15,CCOc1ccc(C(=O)N2CCN(c3cccc(C)c3C)CC2)cc1,-79.9
16,COCc1nc(-c2ccc(-c3ccccc3)nc2OC)no1,-2.5
17,COc1ccc2c(C)c(CCC(=O)N3C[C@H]4C[C@@H](C3)c3cccc(=O)n3C4)c(=O)oc2c1,-34.9
18,COc1ccc(Nc2ncccc2C(=O)Nc2ccccc2)cc1,-9.63
19,C=CCOc1ccc(/C=C/C(=O)OCC(=O)N(C)CC(=O)Nc2ccc(F)cc2)cc1,7.74
20,Cc1cc(C)nc(SCc2nnc(SCC(=O)Nc3nccs3)n2Cc2ccco2)n1,-25
21,CCOc1ccc(/C(O)=C2/C(=O)C(=O)N(c3cc(C)on3)C2c2ccc(C(=O)OC)cc2)cc1 (stereo not shown),11.3
22,CCCCN(CC)CCCNC(=O)c1cn(CC)c2ccc(S(=O)(=O)N3CCc4ccccc4C3)cc2c1=O,-74.9

row,Structure (SMILES),"hERG current change (%, negative = inhibition) at 10uM [%]"
1,CCOc1ccc(N2C(=O)CC(NCC3CCCO3)C2=O)cc1 (stereo not shown),2.22
2,O=C(CSc1ccc2nnc(-c3ccccn3)n2n1)Nc1ccc2c(c1)OCO2,-33.7
3,COc1ccc(S(=O)(=O)N2CC(O)CC2C(=O)Nc2cccnc2)cc1 (stereo not shown),11.1
4,COc1ccc(C(=O)C2CCCN(Cc3cc(Cl)ccc3O)C2)c(OC)c1 (stereo not shown),-26.8
5,CCOCCCNC(=S)N(Cc1ccccc1)Cc1nc2ccccc2c(=O)[nH]1,-22.3
6,COc1cccc2cc(C(C)N(CCCN3CCOCC3)C(=S)Nc3ccccc3C)oc12 (stereo not shown),-7.78
7,CCOC(=O)COc1coc(CN2CCN(c3ccc(F)cc3)CC2)cc1=O,-19.4
8,COc1c(C)cc(C(=O)C2CCCN(Cc3cccc(O)c3)C2)cc1C (stereo not shown),-23.9
9,CN(c1ccccc1)S(=O)(=O)c1cccc(NC(=O)Cc2ccc(Cl)cc2)c1,9.43
10,COC(=O)c1cc(-c2ccc(NC(C)=O)cc2)nc2ccccc12,6.01
11,Cc1cc(NC(=O)CCN2CCN(CCO)CC2)ccc1Br.Cl,-4.69
12,COc1ccc(C[C@H]2CN3C(=NC[C@@H]3C(C)C)N2CCNC(=O)CCC2CCCCC2)cc1,-80.4
13,O=C(COc1ccccc1)N1CCN(C2CC3CCC2C3)CC1 (stereo not shown),7.39
14,Cn1c(=O)n(CCCO)c(=O)c2c1nc1n2CCCN1Cc1ccccc1,-9.65
15,CCOC(=O)C1(CCCc2ccccc2)CCN(CCCn2cccn2)CC1,-79.1
16,Cc1nc(NC(=O)CSc2cc(C)c3ccccc3n2)c(Cl)cc1Cl,5.23
17,COc1ccc(Cl)cc1N1Cc2ccccc2C1,-3.46
18,CCOC(=O)C1(Cc2ccccc2C(F)(F)F)CCN(C2CCN(C(C)=O)CC2)CC1,-18.6
19,CCOc1ccccc1OCCCC(=O)N(CC)CC(=O)Nc1c(F)cccc1F,-1.78
20,CCCCCCn1c(CN2CCCCC2CC)nc2c1c(=O)n(C)c(=O)n2C (stereo not shown),-51.9
21,Cc1c(NC(=O)C(C)OC(=O)c2ccc(Cl)nc2)c(=O)n(-c2ccccc2)n1C (stereo not shown),-2.18
22,CCS(=O)(=O)c1ncc(Cl)c(C(=O)Nc2ccc(S(=O)(=O)N3CCC(C)CC3)cc2)n1,14.9

row,Structure (SMILES),"hERG current change (%, negative = inhibition) at 10uM [%]"
1,CC(=O)c1cccc(NC(=O)COC(=O)CCc2ccc(S(=O)(=O)N3CCOCC3)cc2)c1,6.05
2,Cc1cc(C)cc(NC(=O)c2cc(C)nn2C)c1,0.0741
3,COC(=O)C1=C(c2ccc(OC)c(OC)c2)C[C@@H]2CC[C@H]1N2C(=O)NCCOc1ccccc1Cl,-12.7
4,COc1ccc(C2(O)CCN(CC(=O)Nc3nc(-c4ccccc4)cs3)CC2)cc1,-10.1
5,CCN(C(=O)CSc1nc2ccccc2o1)C1CCS(=O)(=O)C1 (stereo not shown),-3.25
6,CC(C)OC(=O)/C(=C/c1ccc2c(c1)c1ccccc1n2C)NC(=O)c1ccccc1,-1.72
7,O=C(c1ccccc1F)N1CCN(c2ccc([N+](=O)[O-])cc2-n2cccc2)CC1,-23.1
8,CCn1cc(C(=O)N2CCN(c3ccccc3F)CC2)c(=O)c2ccc(C)nc21,-5.94
9,O=C(c1cccc(C(F)(F)F)c1)C1CCCN(Cc2cccc(OCCO)c2)C1 (stereo not shown),-47.4
10,COc1cccc(C(=O)C2CCCN(Cc3ccc4nonc4c3)C2)c1 (stereo not shown),-48.5
11,Cn1ncc(Cl)c1C(=O)Nc1cc(C(F)(F)F)ccc1F,29.5
12,O=C(CO/N=C/c1ccc(OC(F)F)cc1)NCc1ccco1,-51.8
13,CCC(Cc1ccccc1)NC(=O)c1ccc2nc(N3CCOCC3)sc2c1 (stereo not shown),-46.5
14,CCC(=O)N1CCc2cc(Br)cc(S(=O)(=O)N3CCCCC3CC)c21 (stereo not shown),0.791
15,C#CCNC(=O)C1=C[C@@H](c2ccc(Br)cc2)[C@H](CCCO)[C@@H](OCC)O1,-28.4
16,CC(C)[C@@H]1NC(=O)c2cc([N+](=O)[O-])cc(I)c2OCC[C@@H](C(N)=O)NC(=O)[C@H](CCC(=O)O)NC1=O,2.02
17,N#Cc1ccccc1OCC(=O)NCCNC(=O)COc1ccccc1C#N,-10.1
18,CCn1cc(C(=O)NCCCN2CCN(C)CC2)c(=O)c2cc(S(=O)(=O)N3CCc4ccccc4C3)ccc21,-20.4
19,Cc1[nH]c2c(C)cccc2c1CN1CCC(CO)(Cc2ccccc2)CC1,-62.2
20,CNC(=O)C(Sc1nc(C)nc2c1oc1ccccc12)C(C)=O (stereo not shown),2.63
21,CC(Nc1nc(N2CCN(CCO)CC2)nc2ccccc12)c1ccccc1 (stereo not shown),-60.9
22,Cc1ccc(Nc2nc(Oc3ccc(OCc4ccccc4)nn3)nc(N3CCOCC3)n2)cc1,3.53

row,Structure (SMILES),"hERG current change (%, negative = inhibition) at 10uM [%]"
1,Cc1cc(=O)oc2cc(OCC(=O)N3CCN(C(C)c4ccccc4)CC3)c(Cl)cc12 (stereo not shown),-35.1
2,COC(=O)c1cccc(NS(=O)(=O)c2ccc(OC)cc2)c1C,-1.48
3,CC1(C)CN(c2cccc(Br)c2)C1=O,7.96
4,O=C(Nc1ccc(N2CCN(C(=O)c3cccs3)CC2)cc1)c1ccco1,17.7
5,CCn1cc(Cl)c(C(=O)Nc2nc3ccccc3n2CCN2CCCCC2)n1,-65.5
6,CC(C)Oc1ccccc1-c1cc(C(=O)N/N=C/c2cccnc2)c2ccccc2n1,-51.1
7,CCOc1nc(Nc2ccc(F)cc2)nc(N2CCN(c3ccc(OC)cc3)CC2)n1,-14.7
8,CCOCCCN(C)C1CCN(C(=O)c2oc3ccccc3c2NC(=O)c2ccc(F)cc2)CC1,-77.5
9,CCOC(=O)N1CCN(Cc2nc3ccc([N+](=O)[O-])cc3c(=O)n2-c2ccc(OC)cc2OC)CC1,-46.1
10,Cc1[nH]c2ccccc2c1CN1CCC(CO)(Cc2ccccc2)CC1,-47.6
11,Cn1nc(-c2ccc(C(=O)O)cc2)c2ccccc2c1=O,11.6
12,O=C(N/N=C\c1ccc(F)cc1)c1cc(OCC(F)(F)F)ccc1OCC(F)(F)F,-21
13,CC(c1nnc(SCC(=O)N2CC(=O)Nc3ccccc32)n1Cc1ccccc1)N(C)C (stereo not shown),5.73
14,Cc1ccccc1OCCC(=O)OCC(=O)NCCc1ccccc1,-0.876
15,CC1(C)CC(=O)C=C(C(=O)N2CCCC(C(=O)c3cccc(Cl)c3)C2)O1 (stereo not shown),-31
16,Cc1c(N=Cc2nc3ccccc3[nH]2)c(=O)n(-c2ccccc2)n1C,5.52
17,COC(=O)CC(=O)Cc1nc(N)nc(Nc2ccc(C)c(C)c2)n1,-9.22
18,O=C(NCCN1CCc2ccccc2C1)Nc1ccc(F)cc1,-37.5
19,O=C(CCC(=O)N1CCN(c2ccc(F)cc2)CC1)c1ccccc1,-12.7
20,CN(C)C(=O)c1ccccc1Sc1cc(Cl)ccc1Cl,-14.5
21,C[C@@H]1CN=C2N(CCNC(=O)CCC3CCCCC3)[C@H](Cc3ccc(O)cc3)CN21,-0.311
22,Cc1ccccc1C(=O)NC1CC2CCCC(C1)N2Cc1ccccc1 (stereo not shown),-25
